# Test results published in the OligoGym collection.
# What was measured:
# Test in all cases: pooled miR-30 sensor sort-seq; sequence = guide strand
# Conditions in all cases: shRNA
# [1] = target: LRRC45
# [2] = target: LTA4H
# [3] = target: LSG1
# [4] = target: LRRC8D
# [5] = target: LUC7L2
# [6] = target: LY96
# [7] = target: LY6K
# [8] = target: LYPD3
# [9] = target: MAN1C1
# [10] = target: MCM6
# [11] = target: MED28
# [12] = target: MED17
# [13] = target: MED31
# [14] = target: MEPCE
# [15] = target: MIP
# [16] = target: MIER1
# [17] = target: MIOX
# [18] = target: MIS12
# Further: reference of the scale not given here.
sequence,measurement,setting,value
TTGGCAGCAGACAAGTCTCTGA,sensor-assay potency score (higher = more potent),[1],-0.793
TTTTTCTATTGTAAGGTCCTTT,sensor-assay potency score (higher = more potent),[2],0.0919
TGTGTCTCGTGAACCATCCCTT,sensor-assay potency score (higher = more potent),[3],0.477
TTCTGCAGGAAGCTCGCCCTCT,sensor-assay potency score (higher = more potent),[1],-0.654
TAAACTTCATTCTTCCTTGTTC,sensor-assay potency score (higher = more potent),[2],0.185
TAAGGTGCCGCAACTCTCGGAG,sensor-assay potency score (higher = more potent),[4],0.33
TATATCTGTCAGATCAACCACA,sensor-assay potency score (higher = more potent),[2],0.143
TTTCGAGCATCTACTATCTGGA,sensor-assay potency score (higher = more potent),[3],-0.305
TAGCTCACATCTAAGCATCTGA,sensor-assay potency score (higher = more potent),[4],0.32
TGATCTTCCACAACAAGCCCGC,sensor-assay potency score (higher = more potent),[4],-0.444
TTGTAGCTCACATCTAAGCATC,sensor-assay potency score (higher = more potent),[4],-1.4
TTGAACTCTTACCAACATTAGG,sensor-assay potency score (higher = more potent),[3],-1.3
TGAACTTCCGCTCCAACTCGTC,sensor-assay potency score (higher = more potent),[1],-0.925
TTAAGTACAACTCTCGAAGGTT,sensor-assay potency score (higher = more potent),[4],0.166
TTGCTTTGTCTATCATCTCTGT,sensor-assay potency score (higher = more potent),[3],-0.0591
TTGTGTGCAACCAGGAGTCAGT,sensor-assay potency score (higher = more potent),[3],-0.781
TTTGGATCGAGTTCTCCTCTTG,sensor-assay potency score (higher = more potent),[5],-0.398
TAATCGTCATCAGATCCTCGGC,sensor-assay potency score (higher = more potent),[6],-0.407
AATAGCTTCAACAACACATTTG,sensor-assay potency score (higher = more potent),[6],-1.65
TTTCTCTCTCACAAACATGACA,sensor-assay potency score (higher = more potent),[7],-1.23
TTTCACAGAAGGAGTGTCCTGA,sensor-assay potency score (higher = more potent),[2],0.561
TGTATGAAATACTTGCATCGGA,sensor-assay potency score (higher = more potent),[6],-0.274
TTAACTCATGAACACGTTCTGC,sensor-assay potency score (higher = more potent),[5],-0.686
AATTTTACAACACTTGAGGTAA,sensor-assay potency score (higher = more potent),[7],-0.3
TCTCTTGAACTCCTGTCTCTGT,sensor-assay potency score (higher = more potent),[5],-0.457
TTCATCCTGGACACAGCCCCGG,sensor-assay potency score (higher = more potent),[8],-0.847
TAGGATGACAAACTCCAAGCAA,sensor-assay potency score (higher = more potent),[6],-0.085
TTCACTGTCTTCATCTTGTTCG,sensor-assay potency score (higher = more potent),[8],0.494
TTGCATACTCTGTCATCACTGA,sensor-assay potency score (higher = more potent),[5],0.248
TCTCTCACAAACATGACACCAC,sensor-assay potency score (higher = more potent),[7],0.0962
TTTGTATCCAAAACCAGGCTGC,sensor-assay potency score (higher = more potent),[2],0.416
TTGCTTTAAATCTCTCCTTGGA,sensor-assay potency score (higher = more potent),[6],0.126
TTGGCGTCTGTCCACACCCGCG,sensor-assay potency score (higher = more potent),[7],-1.54
TCTATTGTCACCCTCGTCCGTT,sensor-assay potency score (higher = more potent),[7],-0.102
TTGTATTCACAGTCTCTCCCTT,sensor-assay potency score (higher = more potent),[6],0.102
TTGAACACTGATGAGTTGATAG,sensor-assay potency score (higher = more potent),[7],-0.979
TCTTTGAACACTGATGAGTTGA,sensor-assay potency score (higher = more potent),[7],-0.353
TAATGCAACAGGTGACAACGGT,sensor-assay potency score (higher = more potent),[7],-0.099
AAACATGACACCACACTCTATT,sensor-assay potency score (higher = more potent),[7],-0.883
AATTGCTTTAAATCTCTCCTTG,sensor-assay potency score (higher = more potent),[6],-0.268
ACTGTCTTCATCTTGTTCGGGG,sensor-assay potency score (higher = more potent),[8],0.213
TATAATTGCTTTAAATCTCTCC,sensor-assay potency score (higher = more potent),[6],0.0244
TATTCTTTGAACACTGATGAGT,sensor-assay potency score (higher = more potent),[7],-0.623
TCTCCATCGCTGCACAACCAGC,sensor-assay potency score (higher = more potent),[7],-1.92
TAGGTGTATGAAATACTTGCAT,sensor-assay potency score (higher = more potent),[6],-0.275
TAATCTCTTCTTGAGTTTCTGC,sensor-assay potency score (higher = more potent),[5],-0.17
TTCAACAACACATTTGTATTTT,sensor-assay potency score (higher = more potent),[6],-1.05
TTTGCTGCTACTTCAGCACTAA,sensor-assay potency score (higher = more potent),[5],-0.0299
TACTTCATCCATTACTTTCTGG,sensor-assay potency score (higher = more potent),[5],-0.257
TAGCGAATTTTACAACACTTGA,sensor-assay potency score (higher = more potent),[7],-0.625
TTGTTGTATTCACAGTCTCTCC,sensor-assay potency score (higher = more potent),[6],-1.2
TTGGATCGTTCTCTGCTCCTAT,sensor-assay potency score (higher = more potent),[5],0.469
TTGAGAAGGTGACTCTTGCATA,sensor-assay potency score (higher = more potent),[5],-0.354
TAGAACATCCTGAACATAGCAA,sensor-assay potency score (higher = more potent),[5],0.289
TGTCTCTGTCACATGATGCTAA,sensor-assay potency score (higher = more potent),[5],-0.366
TAAATCTCTCCTTGGAATGTAG,sensor-assay potency score (higher = more potent),[6],-0.351
TTGTGTGTGTGCAAACACTGGG,sensor-assay potency score (higher = more potent),[9],0.0469
TAAAGTCACACTTGTCACCAGC,sensor-assay potency score (higher = more potent),[10],-0.442
TTCGAATTTCTTCCTGATCGGT,sensor-assay potency score (higher = more potent),[11],-0.329
TAAAATGAACTCATTATCTGGC,sensor-assay potency score (higher = more potent),[11],0.719
TTACACATGAAAACAAAGGTAT,sensor-assay potency score (higher = more potent),[10],-0.0386
TAGATTTTTATCTTGACTCATC,sensor-assay potency score (higher = more potent),[10],-0.898
TTATCTTGTAAAACATCACTTT,sensor-assay potency score (higher = more potent),[12],-0.0835
TTTGCTGTTGCTGCTCTGCCAA,sensor-assay potency score (higher = more potent),[13],-0.936
ATATCTTCTGATATCATCGAGG,sensor-assay potency score (higher = more potent),[10],-0.536
TATCTTTTTATCCAGATCGAGA,sensor-assay potency score (higher = more potent),[12],-1.18
TCGTCCACCAAAGTACTGCTGG,sensor-assay potency score (higher = more potent),[11],-0.123
TAAGAAAAAACATTCTGTCTGT,sensor-assay potency score (higher = more potent),[11],0.366
TAGTTCTGACACATCCTCTTTG,sensor-assay potency score (higher = more potent),[11],-0.787
TTCAGGTATCTTTTTATCCAGA,sensor-assay potency score (higher = more potent),[12],-0.5
TTTGGTTCCAACTTCACTGGGA,sensor-assay potency score (higher = more potent),[10],1.01
TCGAATTTCTTCCTGATCGGTG,sensor-assay potency score (higher = more potent),[11],-0.612
TATTATTTTACATCTTGTCATA,sensor-assay potency score (higher = more potent),[12],-1.34
TAACTTGCTCTGGTTTCTGGAC,sensor-assay potency score (higher = more potent),[11],-0.587
TCTATGTACAACTCGAATCTGC,sensor-assay potency score (higher = more potent),[12],-0.242
TTCTGTAGCTCAGATCTCCGAG,sensor-assay potency score (higher = more potent),[12],0.121
ATGAATAGCAACTTGATCCCGC,sensor-assay potency score (higher = more potent),[10],0.187
TATTACTGCACAGTCATCTTAC,sensor-assay potency score (higher = more potent),[12],-0.307
TAAATTTCGCACACTGAGCATT,sensor-assay potency score (higher = more potent),[13],-1.04
TAGAACATGATCATAGTGTGTG,sensor-assay potency score (higher = more potent),[10],0.881
TACAACACACACCATTATCAGC,sensor-assay potency score (higher = more potent),[10],-1.14
TCCAACTCCAACTGAAACCGAA,sensor-assay potency score (higher = more potent),[13],-1.04
TACACTAGGTGTCTCAACTGGT,sensor-assay potency score (higher = more potent),[12],0.232
TTGTCTTTGAAGTAACCTCTTT,sensor-assay potency score (higher = more potent),[13],-0.371
TTAGTTCTGACACATCCTCTTT,sensor-assay potency score (higher = more potent),[11],-0.943
TTTTATTCCACTGAACTTCTTT,sensor-assay potency score (higher = more potent),[12],0.579
TTTGTAAGAAAAAACATTCTGT,sensor-assay potency score (higher = more potent),[11],0.226
TTTATGAAACTCTCTAATCAGT,sensor-assay potency score (higher = more potent),[12],-0.898
TTTACATAAGAGAACATTCTGT,sensor-assay potency score (higher = more potent),[12],-0.192
TTGCTGAACTGCATGTACCTGG,sensor-assay potency score (higher = more potent),[12],0.418
TATCTCTGATTCGATTTCCTTC,sensor-assay potency score (higher = more potent),[10],-0.514
TTGATCTAGATTGACATCAGGT,sensor-assay potency score (higher = more potent),[10],0.643
TTGATTTATTCAGTAACCGGAA,sensor-assay potency score (higher = more potent),[10],-0.345
TTGATTTATGTCTTCATTGTAG,sensor-assay potency score (higher = more potent),[10],-0.457
TGTCTGTCTTGCAATATCCAGA,sensor-assay potency score (higher = more potent),[11],-0.689
TTCCGCTGTAATTCATTCCTTA,sensor-assay potency score (higher = more potent),[11],0.0365
TTGGAGCAGCTCTAACATGTGT,sensor-assay potency score (higher = more potent),[13],-0.598
TCTAACATGTGTAAACACTGAG,sensor-assay potency score (higher = more potent),[13],0.543
TAGTAGTTCTTGTAGATCGTTT,sensor-assay potency score (higher = more potent),[14],-0.407
TTGTCCATTGGAGACATCGGGT,sensor-assay potency score (higher = more potent),[15],-0.903
TACTGTTTGATGCAGTTGGGGG,sensor-assay potency score (higher = more potent),[16],-0.856
TGTCCATTGGAGACATCGGGTT,sensor-assay potency score (higher = more potent),[15],-1.24
TTATCTTCTGGTAAGTACTCAG,sensor-assay potency score (higher = more potent),[16],-0.171
TGAGTGCTAGGTTTCCTCGGAC,sensor-assay potency score (higher = more potent),[15],-0.712
TTGTAGGTGGTGAAGACACGGT,sensor-assay potency score (higher = more potent),[17],-0.626
TAACGCTATACAGCACAGCGGC,sensor-assay potency score (higher = more potent),[15],-1.18
TTTTCTTGTAGGAGAAGCCCCC,sensor-assay potency score (higher = more potent),[17],-0.0971
TCGTATGTGGCAAAGATGCAGA,sensor-assay potency score (higher = more potent),[15],-0.993
TCGAACTTGTTGAACTCCCGCA,sensor-assay potency score (higher = more potent),[17],-0.101
TGAGGACAGACAGTCTCTCAGA,sensor-assay potency score (higher = more potent),[15],-1.25
TCTCTCAGAAATACTCTTGAGC,sensor-assay potency score (higher = more potent),[15],-0.614
AATTTCTACACTCTTCCTCTGT,sensor-assay potency score (higher = more potent),[16],0.0886
TATAATCACTTTATCTTCTGGT,sensor-assay potency score (higher = more potent),[16],0.758
TTGTGATGGATCATCATTGGAA,sensor-assay potency score (higher = more potent),[16],-0.466
TTCCTCGGACAGCAGGTGGGGT,sensor-assay potency score (higher = more potent),[15],-1.18
TACATCCCGAGCTCTGTGCTGT,sensor-assay potency score (higher = more potent),[17],-0.811
TCTGGGTCCACATCAGGTCGGT,sensor-assay potency score (higher = more potent),[17],-0.363
TAGGTTTCCTCGGACAGCAGGT,sensor-assay potency score (higher = more potent),[15],-0.243
TTCAGTCTTGTACTTCTCCTGT,sensor-assay potency score (higher = more potent),[18],0.0481
TTGGTGTAGAGGTCGAACTTGT,sensor-assay potency score (higher = more potent),[17],-0.568
